High-throughput results from PubChem.
Hits are enriched below; roughly 2.3% of the tested compounds scored in any of these assays.
M1 PAM: potentiates human M1 receptor response to acetylcholine. AID 588819. 360,000 compounds, 0.088% hits. CHO-K1 hM1, Fluo-8 calcium fluorescence, ACh EC20; 0% = ACh EC20, 100% = maximal ACh. activation, % at 3 µM; in the data active = activation above about 19%, passing the limit was not always enough
Target sequence (P11229 whole entry, looked up): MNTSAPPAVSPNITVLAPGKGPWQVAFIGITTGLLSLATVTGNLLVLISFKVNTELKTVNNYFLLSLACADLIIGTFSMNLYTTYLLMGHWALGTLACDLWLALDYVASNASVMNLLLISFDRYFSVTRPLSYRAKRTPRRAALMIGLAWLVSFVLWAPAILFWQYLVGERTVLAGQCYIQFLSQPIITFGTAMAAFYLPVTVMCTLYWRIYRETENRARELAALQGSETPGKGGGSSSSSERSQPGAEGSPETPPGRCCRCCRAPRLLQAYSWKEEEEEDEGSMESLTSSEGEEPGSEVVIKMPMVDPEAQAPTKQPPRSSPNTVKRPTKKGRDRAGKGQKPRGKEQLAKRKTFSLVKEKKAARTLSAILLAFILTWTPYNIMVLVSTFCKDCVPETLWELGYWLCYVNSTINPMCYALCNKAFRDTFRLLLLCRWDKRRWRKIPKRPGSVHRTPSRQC
CHO-K1 Ca ag: counter-screen for M1 agonists: effect in parental CHO-K1 cells. AID 602248. activation, % at 3 µM. Fluo-8 calcium fluorescence; scaled to maximal ATP response, vehicle zero. 360,000 compounds, 0.48% hits; in the data active = activation above about 15%;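 also: untransfected CHO-K1 host cells lacking M1 receptor as counterscreen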
CHO-K1 Ca antag: nonselective inhibitor or artifact in parental CHO-K1 cells. ATP-induced calcium, Fluo-8 fluorescence. inhibition, % at 3 µM. 360,000 compounds, 0.6% hits;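 active = inhibition above a per-plate cutoff, the plate's mean sample inhibition plus 3 SD, cut at about 24% in these data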;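 also: 0% = DMSO plus EC80 ATP and 100% = DMSO alone without ATP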
M1 PAM parental: nonselective activator or artifact in parental CHO-K1 calcium assay; activation, % at 3 µM; ATP EC20, Fluo-8 calcium fluorescence; 0% at ATP EC20, 100% at ATP max; 360,000 compounds, 0.02% hits;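 active = activation above the run cutoff, the mean activation of all test compounds plus 3 SD, cut at about 40% in these data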;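 also: peak over basal fluorescence ratio in a 140 s read after ATP addition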
CHRM1 antagonist: blocks human M1 muscarinic receptor | 360,000 compounds, 1.3% hits | AID 588852 | P11229 | inhibition, % at 3 µM | CHO-K1 hM1, Fluo-8 calcium fluorescence, ACh EC80 antagonist;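 active = percent inhibition above its own plate's cutoff, namely the mean of that plate's compound wells plus 3 SD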;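 also: peak over basal fluorescence ratio during 140 s after agonist addition; 0% = ACh EC80 plus DMSO and 100% = DMSO alone without agonist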
CHRM1 agonist: human M1 muscarinic receptor agonism; P11229; AID 588814; activation, % at 3 µM; 360,000 compounds, 0.33% hits; CHO-K1 hM1, Fluo-8 calcium fluorescence, agonist mode; 0% DMSO, 100% acetylcholine EC100;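 active = activation above the run's mean compound activation plus 3 SD, cut at about 16% in these data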;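 also: peak over basal fluorescence ratio within a 140 s kinetic read after compound addition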
Numbers without * were called inactive; x = not tested or not shown.

SMILES	M1 PAM	CHO-K1 Ca ag	CHO-K1 Ca antag	M1 PAM parental	CHRM1 antagonist	CHRM1 agonist
N#CC1=C2SCN(Cc3ccccc3)CN2C(=O)CC1c1cccs1 (stereo unspecified)	-3	1	27*	1	-2	-6
CCOC(=O)CN1C(=O)NC(C)(c2ccc(OC(F)F)cc2)C1=O (stereo unspecified)	1	3	-13	16	-4	3
Cc1ccc(Nc2nc(N)nc(N)c2N=O)cc1Cl	x	36*	-36	32	x	x
COc1cccc(-n2c(SCC(=O)O)nnc2-c2cccnc2)c1	-16	0	-11	3	23*	-4
COc1ccc(C(=O)OCC(=O)NCCc2ccc(F)cc2)cc1S(=O)(=O)N1CCOCC1	-7	0	-11	-6	33*	-6
Cc1noc(C)c1S(=O)(=O)Nc1ccc(C(=O)N2CCN(c3cccc(Cl)c3)CC2)cc1	-16	17*	1	-10	17	3
COc1ccc(S(=O)(=O)NCC2CCCO2)cc1NC(=O)c1ccc(Cl)cc1 (stereo unspecified)	11	0	3	-22	15	-3
Cc1cc(C(=O)O)ccc1-c1ccc(/C=C2\SC(=O)N(CC(=O)Nc3ccc4c(c3)OCO4)C2=O)o1	-3	6	27*	-7	10	2
COc1cc([N+](=O)[O-])ccc1NC(=O)NCC1CCN(Cc2ccc(Cl)cc2)CC1	-13	17*	-14	19	13	-7
CC(=O)Oc1ccc2c(c1)c(C(C)=O)c(C)n2C	5	0	-10	7	-3	-1
COc1ccc(-n2nc(C(=O)NCC(=O)Nc3cccc(NC(C)=O)c3)c3ccccc3c2=O)cc1	0	3	-6	2	10	0
COc1cccc(NC(=O)Nc2cc(C)ccc2OC)c1	5	0	-9	14	-4	-8
CC(=O)c1ccc(OCCCN2CCCCC2)cc1	-20	0	-9	10	14	-7
O=C(O)c1cc([N+](=O)[O-])ccc1NCCCc1ccccc1	-2	1	7	2	-24	18*
CCN(CC)S(=O)(=O)c1ccc(Cl)c(C(=O)OC2CC(C)OC2=O)c1 (stereo unspecified)	5	4	-8	4	-8	-6
O=C(Nc1ccccc1)c1cn(CCBr)cn1	6	0	-10	6	-12	0
CC(=O)Nc1c(NC(C)C)c2ccccc2oc1=O	14	3	-18	14	-10	1
O=C(Nc1cc2c(oc1=O)CCCC2=O)c1ccc(Cl)cc1	3	0	0	17	-8	-2
CCOC(=O)N1Cc2cc3ccccc3nc2C1	4	1	-4	12	-12	-4
CCOc1ccc(Nc2cc(Nc3ccccc3OCC)nc(C=C(C#N)C#N)n2)cc1	2	16*	-3	4	4	-4
Cc1ccc(C(=O)NCC(c2ccc(F)cc2)N2CCOCC2)cc1 (stereo unspecified)	4	1	-14	22	-8	-3
O=C(Nc1ccc(Cl)c(Cl)c1)Nc1ccc(Br)cc1F	-19	11	28*	1	28	0
COc1ccc(N2CC(C(=O)Nc3c4c(nn3-c3ccc(OC)cc3)CS(=O)(=O)C4)CC2=O)cc1 (stereo unspecified)	26*	1	-2	5	-26	1
CN1CCCN=C1COC(=O)C(O)(c1ccccc1)C1CCCCC1 (stereo unspecified)	-26	0	2	-10	99*	-8
CCCCCCCCN1C(=O)[C@H](CC(=O)NCCCOCCCC)C[C@@]2(C(=O)OCC)CCCC=C12	x	-1	-28	12	x	x
O=C(NC(=S)Nc1cccnc1)c1cc2ccccc2o1	7	2	1	6	-8	-4
